About 79,000 compounds went through this panel and 15% of them were active in at least one assay; those are over-represented in the sample as a whole. Active and inactive are the calls of the source. No stated cut-off is given here; in the data, active means growth inhibition above about 70%; inactive means the rest.
Key:
[1] = NCI Yeast Anticancer Drug Screen. Data for the rad52 strain (AID 147);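 further: 0% = growth of vehicle-treated control cultures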; conditions: S. cerevisiae rad52 mutant growth inhibition, stronger effect = higher value
Summary of the method: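 DNA repair-defective yeast; compound exposure; growth scored against vehicle controls.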

[2] = NCI Yeast Anticancer Drug Screen. Data for the wt1 strain (AID 149);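 further: 0% = growth of vehicle-treated wt1 cultures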; conditions: S. cerevisiae wt1 strain (SPY 50644) growth inhibition, stronger effect = higher value
Summary of the method: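 wt1 yeast, compound-treated; % growth inhibition vs vehicle control.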

[3] = NCI Yeast Anticancer Drug Screen. Data for the rad50EPP+ strain (AID 151);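 further: 0% = growth of vehicle-treated control cultures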; conditions: S. cerevisiae rad50 mutant strain, stronger effect = higher value
Summary of the method: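 rad50EPP+ yeast treated with test compounds. Readout: growth vs vehicle control.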

[4] = NCI Yeast Anticancer Drug Screen. Data for the mgt1 strain (AID 153); conditions: S. cerevisiae mgt1 mutant growth inhibition, stronger effect = higher value
Summary of the method: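 Growth inhibition relative to vehicle controls was scored for the mgt1 yeast strain after compound exposure.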

[5] = NCI Yeast Anticancer Drug Screen. Data for the rad50 strain (AID 155);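 further: 0% = growth of vehicle-only cultures of the same strain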; conditions: S. cerevisiae rad50 strain growth inhibition, stronger effect = higher value
Summary of the method: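 Genetically altered yeast (DNA repair pathway); compound treatment; growth inhibition vs vehicle ctrl.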

[6] = NCI Yeast Anticancer Drug Screen. Data for the mec2-1 strain (AID 157); conditions: S. cerevisiae mec2-1 strain, stronger effect = higher value
Summary of the method: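 Growth inhibition is read against vehicle-treated controls after compound exposure of the mec2-1 yeast strain, which is defective in DNA damage repair or cell cycle control.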

[7] = NCI Yeast Anticancer Drug Screen. Data for the rad14 strain (AID 159);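 further: 0% = growth of vehicle-treated control cultures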; conditions: S. cerevisiae rad14 strain growth inhibition, stronger effect = higher value
Summary of the method: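 Test compounds were applied to a repair-deficient yeast strain. Its growth was then compared with that of cultures given vehicle alone, and inhibition was expressed relative to those controls.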

[8] = NCI Yeast Anticancer Drug Screen. Data for the sgs1 mgt1 strain (AID 161);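 further: 0% = growth of cultures given vehicle only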; conditions: S. cerevisiae sgs1 mgt1 strain, stronger effect = higher value
Summary of the method: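 This yeast growth screen uses a strain with defined DNA-repair lesions; compound-treated growth is compared with vehicle-treated growth.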

[9] = NCI Yeast Anticancer Drug Screen. Data for the CLN2oe strain (AID 163);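 further: 0% = growth of vehicle-only control cultures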; conditions: S. cerevisiae CLN2oe strain, stronger effect = higher value
Summary of the method: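 Compound-treated yeast; growth vs vehicle ctrl = % inhibition. Genetically altered strain (cell-cycle control).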

[10] = NCI Yeast Anticancer Drug Screen. Data for the cln2 rad14 strain (AID 165);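 further: 0% = growth equal to vehicle treated cultures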; conditions: S. cerevisiae cln2 rad14 strain, stronger effect = higher value
Summary of the method: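 Growth inhibition, relative to vehicle-treated controls, is the read-out. The test organism is a yeast strain with defined genetic alterations, cln2 rad14.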

[11] = NCI Yeast Anticancer Drug Screen. Data for the bub3 strain (AID 167); conditions: S. cerevisiae bub3 mutant strain, stronger effect = higher value
Summary of the method: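 Yeast carrying a defined mutation is treated with each compound, and growth is compared with that of vehicle-exposed cells to give inhibition.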

[12] = NCI Yeast Anticancer Drug Screen. Data for the wt2 strain (AID 169);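 further: 0% = growth of vehicle-treated yeast cultures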; conditions: S. cerevisiae wt2 strain growth inhibition, stronger effect = higher value
Summary of the method: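 Compound exposure of yeast; growth compared with vehicle controls; inhibition reported.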

[13] = NCI Yeast Anticancer Drug Screen. Data for the mlh1 strain (AID 171);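 further: 0% = growth of vehicle-treated control cultures of the same strain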; conditions: S. cerevisiae mlh1 strain growth inhibition, stronger effect = higher value
Summary of the method: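 Compounds are applied to a genetically altered yeast strain, and its growth is compared with that of vehicle-treated cultures to give percent inhibition.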

[14] = NCI Yeast Anticancer Drug Screen. Data for the sgs1 strain (AID 173);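 further: 0% = growth of vehicle-only control cultures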; conditions: S. cerevisiae sgs1 mutant, stronger effect = higher value
Summary of the method: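 Compounds applied to genetically altered yeast; growth compared with vehicle-treated cultures to give % inhibition.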

[15] = NCI Yeast Anticancer Drug Screen. Data for the mlh1 rad18 strain (AID 175); conditions: S. cerevisiae mlh1 rad18 strain growth inhibition, stronger effect = higher value
Summary of the method: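 Cells of a genetically altered yeast strain, deficient in DNA damage repair, were treated with compound. Their growth was then compared with that of vehicle-treated cultures to give inhibition.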

[16] = NCI Yeast Anticancer Drug Screen. Data for the rad18 strain (AID 177); conditions: S. cerevisiae rad18 mutant growth inhibition, stronger effect = higher value
Summary of the method: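 Compounds are applied to a repair-deficient yeast strain, and growth is compared with that of vehicle-treated cultures to give percent inhibition.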

[17] = at 5.0 µM (retest, dose inferred, filed as 0.5)
[18] = at 50.0 µM (retest, dose inferred, filed as 5.0)

Measured: growth inhibition

COC(=O)/C=C(/CC(=O)OC)C(=O)OC
inactive: [1]; at 1.2 µM 0% | [1]; at 3.7 µM -1% | [1]; at 11.0 µM -1% | [1]; at 33.0 µM -1% | [1]; at 100.0 µM -2% | [2]; at 1.2 µM -2% | [2]; at 3.7 µM 0% | [2]; at 11.0 µM -1% | [2]; at 33.0 µM -3% | [2]; at 100.0 µM -3% | [3]; at 1.2 µM 2% | [3]; at 3.7 µM -2% | [3]; at 11.0 µM -1% | [3]; at 33.0 µM -1% | [3]; at 100.0 µM -3% | [4]; at 1.2 µM -3% | [4]; at 3.7 µM 0% | [4]; at 11.0 µM 0% | [4]; at 33.0 µM 0% | [4]; at 100.0 µM -3% | [5]; at 1.2 µM 0% | [5]; at 3.7 µM -44% | [5]; [17] 59% | [5]; at 11.0 µM 4% | [5]; at 33.0 µM -4% | [5]; [18] 3% | [5]; at 50.0 µM 16.6% | [5]; at 100.0 µM -4% | [6]; at 1.2 µM -1% | [6]; at 3.7 µM -3% | [6]; [17] 12% | [6]; at 11.0 µM 1% | [6]; at 33.0 µM 0% | [6]; [18] 6% | [6]; at 50.0 µM 9.4% | [6]; at 100.0 µM -3% | [7]; at 1.2 µM 0% | [7]; at 3.7 µM 1% | [7]; at 11.0 µM 2% | [7]; at 33.0 µM 3% | [7]; at 100.0 µM -1% | [8]; [18] 15% | [8]; at 50.0 µM -8.4% | [9]; at 1.2 µM 0% | [9]; at 3.7 µM -4% | [9]; at 11.0 µM 0% | [9]; at 33.0 µM -2% | [9]; at 100.0 µM -2% | [10]; [17] 15% | [10]; [18] -1% | [11]; at 1.2 µM -4% | [11]; at 3.7 µM -3% | [11]; [17] 9% | [11]; at 11.0 µM -2% | [11]; at 33.0 µM -2% | [11]; [18] 15% | [11]; at 50.0 µM -15.2% | [11]; at 100.0 µM -1% | [12]; at 1.2 µM -3% | [12]; at 3.7 µM 8% | [12]; at 11.0 µM 0% | [12]; at 33.0 µM -1% | [12]; at 100.0 µM -1% | [13]; at 1.2 µM -2% | [13]; at 3.7 µM -1% | [13]; at 11.0 µM 0% | [13]; at 33.0 µM 0% | [13]; at 100.0 µM -2% | [14]; at 1.2 µM 0% | [14]; at 3.7 µM 1% | [14]; at 11.0 µM 3% | [14]; at 33.0 µM 2% | [14]; at 100.0 µM 3% | [15]; [17] 33% | [15]; [18] 1% | [15]; at 50.0 µM 10.8% | [16]; at 1.2 µM 3% | [16]; at 3.7 µM 2% | [16]; at 11.0 µM 1% | [16]; at 33.0 µM 1% | [16]; at 100.0 µM -4%
active: [8]; [17] 90% | [10]; at 50.0 µM 77.8%

Source: PubChem BioAssay (NCI)
